Only some compounds are listed: those with a hit (about 2.3% of all), similar ones and a draw of the others.
Mcl1-Noxa inh: Mcl-1/Noxa interaction inhibition; TR-FRET Mcl-1/Noxa peptide binding, 2 h; inhibition, % at 21.7 µM; hit rate 1.5% among 220,000;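 active means compounds that cut the protein-peptide binding signal by more than 50% relative to plate controls in a single-dose test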;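 further: His-tagged Mcl-1 with rhodamine Noxa BH3 peptide and terbium anti-His antibody; 0% = Mcl-1 plus Noxa peptide wells and 100% = peptide-only wells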
Mcl1 Bid PPI: disrupts binding of human Mcl-1 to Bid peptide | Q07820 | inhibition, % at 21.7 µM | TR-FRET Mcl-1/Bid-Dy647 peptide binding, 1536-well | hit rate 0.97% among 220,000 | AID 1021;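 active means compounds that cut the binding signal by more than half at the single screening dose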;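 further: His-tagged Mcl-1 with europium anti-His antibody binding Bid BH3 peptide; 0% = Mcl-1 plus peptide wells and 100% = peptide-only wells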
BCLXL inh: blocks human Bcl-xL binding to Bim BH3 peptide; Q07817; GST-Bcl-xL / FITC-Bim BH3 peptide fluorescence polarization; inhibition, % at 10.9 µM; hit rate 0.7% among 320,000; AID 2129;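 active means inhibition above the mean of all tested compounds plus 3 SD, cutoff set per campaign, cut at about 30% in these data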;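 further: 0% = DMSO wells and 100% = unlabeled Bim-BH3 peptide competitor; inhibitors lower millipolarization by displacing the labeled peptide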
Target sequence (Q07817 whole entry, looked up): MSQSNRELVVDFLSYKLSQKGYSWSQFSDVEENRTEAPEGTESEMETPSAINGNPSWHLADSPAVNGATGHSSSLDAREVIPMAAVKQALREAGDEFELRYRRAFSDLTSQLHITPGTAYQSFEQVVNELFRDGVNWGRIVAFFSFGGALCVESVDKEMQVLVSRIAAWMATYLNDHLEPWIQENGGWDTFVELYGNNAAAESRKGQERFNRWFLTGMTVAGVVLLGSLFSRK
MCL1 BIM primary: MCL1-BIM-BH3 interaction inhibition (human). Q07820. GST-MCL1 / FITC-Bim-BH3 fluorescence polarization. inhibition, % at 10.9 µM. hit rate 0.68% among 320,000. AID 2057;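 active means inhibition above the mean inhibition of all tested compounds plus 3 SD, set per campaign, cut at about 40% in these data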;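 further: 0% = DMSO wells and 100% = unlabeled Bim-BH3 peptide control; higher means more loss of mP so more displacement of Bim peptide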
GLD-1 RNA inh: GLD-1-TGE RNA interaction inhibition (C. elegans). Q17339. purified GLD-1 + fluorescein TGE RNA, fluorescence polarization. inhibition, % at 5.96 µM. hit rate 0.44% among 320,000. AID 2280;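 active means percent inhibition above a per-plate cutoff, the plate mean of test compounds plus 3 SD, cut at about 30% in these data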;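 further: 0% = DMSO wells with GLD-1 and probe and 100% = wells lacking GLD-1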
Mcl-1 Bim block: inhibitors of Bim-Mcl-1 interaction, human; hit rate 0.1% among 190,000; inhibition, % at 10 µM; AID 1009; Bead-based flow cytometry, Bim peptide-Mcl-1 binding; in the data active means inhibition above about 40%;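 further: 0% = no compound tracer wells and 100% = peptide blocker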
Active calls of the source: *.

Results for COc1cc(NC(=O)CN2C(=O)C(C)N(c3ccc(C)cc3)C2=O)cc(OC)c1 (centres undefined) ?
BCLXL inh: 2; MCL1 BIM primary: 0; GLD-1 RNA inh: 2

Results for COc1cccc(/C=N/n2c(SC)nnc2-c2ccccc2)c1OC ?
Mcl1-Noxa inh: -2; Mcl1 Bid PPI: -18; BCLXL inh: -2; MCL1 BIM primary: -1; GLD-1 RNA inh: -6; Mcl-1 Bim block: -2

What do the screens show for `CC(NC(=O)c1ccccc1)C(=O)NNC(=O)c1ccccc1Cl` (centres undefined)?
BCLXL inh: -2; MCL1 BIM primary: -2; GLD-1 RNA inh: 9

What do the screens show for `CCN1C(=O)S/C(=C\c2ccc(N3CCOCC3)cc2C)C1=O`?
Mcl1-Noxa inh: -3; Mcl1 Bid PPI: -10; BCLXL inh: -5; MCL1 BIM primary: -12; GLD-1 RNA inh: -51; Mcl-1 Bim block: -7

Results for Cc1nc2ccccn2c1-c1ccnc(=S)[nH]1 ?
Mcl1-Noxa inh: 57*; Mcl1 Bid PPI: -30; BCLXL inh: -24; MCL1 BIM primary: 6; GLD-1 RNA inh: 0

Results for CC(OC(=O)CC1CC2CCC1C2)C(=O)Nc1cccc(S(=O)(=O)N2CCOCC2)c1 (centres undefined) ?
BCLXL inh: 4; MCL1 BIM primary: 8; GLD-1 RNA inh: 7

Results for CCS(=O)(=O)c1nn2c(N)c(/C=C3/C=CC(=O)C(OC)=C3)c(=O)nc2s1 ?
Mcl1-Noxa inh: 58*; Mcl1 Bid PPI: -42; BCLXL inh: -16; MCL1 BIM primary: -33; GLD-1 RNA inh: -75; Mcl-1 Bim block: 0

How did CNS(=O)(=O)c1ccc2nc(NC(=O)c3ccc(N4C(=O)CCC4=O)cc3)sc2c1 do in these assays?
Mcl1-Noxa inh: 60*; Mcl1 Bid PPI: -15; BCLXL inh: 7; MCL1 BIM primary: 4; GLD-1 RNA inh: 6; Mcl-1 Bim block: -3

What do the screens show for `O[C@@H]1CN(Cc2ccc(-n3cccn3)cc2)CC[C@H]1N1CCN(c2ccccc2F)CC1`?
BCLXL inh: 0; MCL1 BIM primary: 2; GLD-1 RNA inh: 6

How did N#Cc1c2c(c(=S)n(-c3ccccc3)c1N)CCCC2 do in these assays?
Mcl1-Noxa inh: 44; Mcl1 Bid PPI: -4; BCLXL inh: 35*; MCL1 BIM primary: 33; GLD-1 RNA inh: 24; Mcl-1 Bim block: 0

Results for O=C(O)C1CC(c2ccc(F)cc2)=NO1 (centres undefined) ?
Mcl1-Noxa inh: 63*; Mcl1 Bid PPI: -29; BCLXL inh: -1; MCL1 BIM primary: 2; GLD-1 RNA inh: 4; Mcl-1 Bim block: -3

Results for CSc1cccc(NC(=O)CN(C)S(=O)(=O)c2ccccc2)c1 ?
Mcl1-Noxa inh: -18; Mcl1 Bid PPI: 72*; BCLXL inh: 8; MCL1 BIM primary: 11; GLD-1 RNA inh: 1; Mcl-1 Bim block: 0

What do the screens show for `CN(C(=O)c1ccc(Cl)cc1)C1=CCCCC1CCC#N` (centres undefined)?
Mcl1-Noxa inh: 2; Mcl1 Bid PPI: 65*; BCLXL inh: 3; MCL1 BIM primary: 2; GLD-1 RNA inh: 0; Mcl-1 Bim block: 0

Results for CC(C)c1nnc(N2C(=O)C(O)=C(C(=O)c3cccs3)C2c2ccccc2)s1 (centres undefined) ?
Mcl1-Noxa inh: 11; Mcl1 Bid PPI: -31; Mcl-1 Bim block: -4

Results for COc1cccc(C(C(=O)NCC2CCCO2)N(C(=O)Cn2nnc3ccccc32)c2ccc(NC(C)=O)cc2)c1 (centres undefined) ?
BCLXL inh: 4; MCL1 BIM primary: 6; GLD-1 RNA inh: -2

What do the screens show for `Cc1ccc(C2C(C#N)=C(N)SC(N)=C2C#N)o1`?
Mcl1-Noxa inh: 84*; Mcl1 Bid PPI: 11; BCLXL inh: 12; MCL1 BIM primary: -1; GLD-1 RNA inh: -17; Mcl-1 Bim block: 2

Results for COC(=O)c1cccc(NC(=O)c2ccc3c(c2)C(=O)N(Cc2cccnc2)C3=O)c1C ?
BCLXL inh: 2; MCL1 BIM primary: 12; GLD-1 RNA inh: 3

How did O=C(NC(Cc1ccccc1)C(=O)Oc1ccc2c(C(F)(F)F)cc(=O)oc2c1)OCc1ccccc1 (centres undefined) do in these assays?
Mcl1-Noxa inh: 5; Mcl1 Bid PPI: -9; BCLXL inh: 42*; MCL1 BIM primary: 41*; GLD-1 RNA inh: 65*; Mcl-1 Bim block: 4

How did O=C(NCCS(=O)(=O)NCC1CCCO1)c1ccccc1 (centres undefined) do in these assays?
BCLXL inh: 3; MCL1 BIM primary: 4; GLD-1 RNA inh: -1

Screening results as filed in PubChem BioAssay.
